# Hits are enriched below; roughly 7.6% of the tested compounds scored in any of these assays.
# SW480 rerep: induces DNA re-replication in SW480 colon adenocarcinoma cells | SW480 DNA re-replication, Hoechst DNA content imaging, 48 h | Potency, µM (top dose mostly 46.1 µM), most hits filed as activators | AID 624297 | 340,000 compounds, 1.8% hits; also: nearly all actives have a fitted effect of over 55% in size
#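 Image-based read-out: total Hoechst fluorescence of nuclei (405 nm excitation, 500-530 nm emission), with hits raising the fraction of high-intensity nuclei. SW480 colon cells incubated 48 hr with compounds at 37 C.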
# KCNH2 3.1 block: KCNH2 3.1 (human) potassium channel inhibition; U2OS KCNH2 3.1, thallium flux FluxOr; stronger effect = lower value; 340,000 compounds, 0.95% hits; activity change, % (tested at about 1.8 µM);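 active = maximum activity change below -70%; inconclusive = maximum activity change from -70% to -50%; inactive = maximum activity change above -50%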;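 also: thallium influx rate constant from kinetic fluorescence after stimulation buffer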
#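 Thallium flux read-out: FluxOr dye with Red40 quencher in HBSS/HEPES, 45 min at RT. Rate constants from kinetic reads were normalized to positive and negative DMSO controls. Cells: U2OS virally expressing the 3.1 isoform.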
# KB-V1 cytotox: kills drug-selected multidrug resistant KB-V1 cells; 400,000 compounds, 3.4% hits; KB-V1 MDR cells viability, CellTiter-Glo, 72 h; Potency, µM (series often up to 46.1 µM), most hits filed as cytotoxic; AID 1347076; also: nearly all actives have a fitted effect of over 60% in size
#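 Luminescent ATP read-out (CellTiter-Glo, 10 min) measures survival of drug-selected KB-V1 MDR cells after 72 h, 37 degrees C compound exposure. Medium: phenol-red-free DMEM, 10% FBS. Values from fitted concentration-response curves.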
# KCNH2 WT inh: inhibitors of human wildtype KCNH2 potassium channel. 340,000 compounds, 0.37% hits. Q12809. U2OS, BacMam KCNH2, thallium flux FluxOr; stronger effect = lower value. activity change, % at 1.84 µM;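 active = maximum activity change below -70%; inconclusive = maximum activity change between -70% and -50%; inactive = maximum activity change above -50%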
#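 U2OS cells transduced with wild-type KCNH2 virus are loaded with FluxOr dye for 45 min, and thallium flux is measured in kinetic reads before and after stimulation buffer. Rate constants are normalized to DMSO controls.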
# MCF10A rereplic: inducers of DNA re-replication in MCF 10A breast cells | Potency, µM (doses to about 46.1 µM), usual class: activators | 350,000 compounds, 2.9% hits | MCF 10A DNA re-replication, Hoechst nuclear intensity, 48 h; also: nearly all actives have a fitted effect of over 50% in size
# KB-3-1 tox: KB-3-1 parental cell cytotoxicity; KB-3-1 viability, CellTiter-Glo ATP luminescence, 72 h; Potency, µM (highest dose often 46.1 µM), actives largely listed as cytotoxic; 400,000 compounds, 1.4% hits; also: nearly all actives have a fitted effect of over 60% in size
#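 KB-3-1 parental drug-naive adenocarcinoma cells in DMEM/10% FBS, incubated 72 h at 37 C with pin-transferred compounds across a concentration series. Viability by CellTiter-Glo luminescence; concentration-response curves fitted after normalization.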
# Hits are given with their value; 0 = inactive; ? = inconclusive; - = not tested or not shown. Unless noted, calls follow the shape of the dose curve; as a rule, active = well fitted curve in the direction sought with a large enough effect; inconclusive = small, poorly fitted or top-dose-only effect, or another doubt; inactive = no such curve, though single readings can be large; an effect the other way counts as inactive or inconclusive.
SMILES,SW480 rerep,KCNH2 3.1 block,KB-V1 cytotox,KCNH2 WT inh,MCF10A rereplic,KB-3-1 tox
N#Cc1c(-c2cccnc2)c2c([nH]c1=O)-c1ccccc1OC2,2.6µM,0,0,0,15µM,0
COc1ccc2ccccc2c1C1NC(=O)c2ccccc2N1 (stereo not drawn),8.2µM,0,5.8µM,0,5.2µM,2.3µM
CN1CC(=O)N(CC(=O)NC2CCCCC2)C1=O,0,0,0,0,0,0
CCCn1c(=O)[nH]c2ccccc21,0,0,0,0,0,0
N#Cc1ccc(N2Cc3ccccc3C2=NC(=O)c2cccnc2Cl)cc1,0,0,16.4µM,0,?,?
COc1ccc(C(=O)c2c3ccc([N+](=O)[O-])cc3[n+]([O-])n2CCCC(N)=O)cc1,?,0,?,0,0,?
CC1CCN(C(C(=O)NC2CCCCC2)c2cc3c(cc2[N+](=O)[O-])OCO3)CC1 (stereo not drawn),?,0,?,0,0,0
N/C(=N\NS(=O)(=O)c1ccc(Cl)cc1)c1ccccn1,0,0,?,0,0,0
COc1cccc(NC(=O)C2C3C=CC(O3)C2C(=O)NCc2cccnc2)c1 (stereo not drawn),0,0,0,0,0,0
NS(=O)(=O)c1ccc(CNC(=S)NC2CCCC2)cc1,0,0,0,0,0,0
CC1(C)CC2(CCCN(C(=S)Nc3ccccc3)C2)CCO1 (stereo not drawn),0,0,0,0,0,0
COc1ccc(-c2cc(N3CCCC3)n3ncnc3n2)cc1,0,0,?,0,0,0
Cc1ccc(OCC(O)Cn2c(=N)n(CCN3CCOCC3)c3ccccc32)cc1 (stereo not drawn),0,0,0,0,0,0
CCN(CC)c1ccc(NC(=O)c2sc3nc4c(cc3c2N)CN(C)CC4)cc1,-,-,0,-,-,0
Cc1cc(C)c(S(=O)(=O)NCC(c2cccnc2)N2CCN(Cc3ccccc3)CC2)c(C)c1 (stereo not drawn),0,0,0,0,0,0
COc1cccc(CN2C(=O)C(C)N(C(=O)c3c(F)cccc3F)c3ccccc32)c1 (stereo not drawn),0,0,0,0,?,?
O=C(COC(=O)c1ccco1)Nc1cccc(S(=O)(=O)N2CCOCC2)c1,-,0,0,0,-,0
N#CC(C#N)=C1C=CC=CN1/C(=C\c1ccco1)C(=O)c1ccc(Cl)cc1,2.6µM,-86,0,0,1.6µM,0
COc1ccc(-c2sc3cc(OC)ccc3c2-c2ccc(OCCN3CCOCC3)cc2)cc1,?,0,0,0,3.7µM,0
CCc1nn(CCCC(=O)NCc2ccc(OC(C)C)cc2)c(=O)c2cc3occc3n12,?,0,?,0,?,7.31µM
COC(=O)c1cc(=O)n(-c2ccccc2)c(=Nc2ccccc2)s1,?,0,0,0,18µM,?
O=C(CSc1nnc(-c2ccco2)n1Cc1ccccc1)c1ccc(F)cc1,0,0,9.2µM,0,0,0
N#CC1=C(SCC(=O)NC23CC4CC(CC(C4)C2)C3)NC(=O)C(C#N)C12CCCCC2 (stereo not drawn),0,0,12µM,0,16µM,?
N#Cc1nnn2c1nc(N)c1c(F)cccc12,0,0,2.9µM,0,0,?
CCOc1ccc(S(=O)(=O)N2CCCC(C(=O)Nc3ccccc3)C2)cc1 (stereo not drawn),0,0,10µM,0,0,0
SMILES,SW480 rerep,KCNH2 3.1 block,KB-V1 cytotox,KCNH2 WT inh,MCF10A rereplic,KB-3-1 tox
COC(=O)CSc1nc2c(cnn2-c2ccc(Cl)cc2)c(=O)[nH]1,0,0,0,0,0,0
CC(C)(C)Cc1c(-c2ccccc2)nc2ccc(Br)cn12,-,0,0,0,-,0
COc1ccc(NC(=O)CSC2=C(C#N)C(c3ccco3)C(C(=O)Nc3nc4ccccc4s3)=C(C)N2)cc1 (stereo not drawn),9.2µM,0,0,0,?,?
CC(C)c1ccc(OCC(=O)N(Cc2ccco2)C2CCS(=O)(=O)C2)cc1 (stereo not drawn),0,0,0,0,0,0
COCCNC(=S)Nc1ccc2nc(N3CCOCC3)cc(C)c2c1,0,0,0,0,0,0
O=C(NCc1ccco1)c1cccc2c1C(=O)c1ccc(/C=C/c3ccccc3)cc1S2(=O)=O,?,0,0,0,9.2µM,?
Cc1ccc(/C=C/C(=O)Nc2cccc([S+](=O)([O-])Nc3ccccc3F)c2)cc1,-,-,?,-,-,0
CSCCC(NC(=O)COc1ccccc1)C(=O)NC1CCC(C)CC1 (stereo not drawn),0,0,8.2µM,0,0,0
CN(C)c1ccc(C(=O)N2CCC2(C)C(=O)O)cc1 (stereo not drawn),-,-,0,-,-,0
CSCC[C@H](NC(=O)N1CCn2c1nc1ccccc12)C(=O)NCc1ccco1,0,0,?,0,0,0
O=C(COc1ccccc1[N+](=O)[O-])Nc1ccc(NC(=O)c2cc3ccccc3o2)cc1,0,-119.0,0,0,?,0
O=C(N/N=C/c1ccc([N+](=O)[O-])o1)c1sc2ccccc2c1Cl,0,0,?,0,?,?
CC[C@@H]1C(c2ccc(F)cc2)=NN(c2ccc(Br)cc2)[C@H]1C(=O)N1CCOC1=O,0.58µM,0,0,0,16µM,0
COC(=O)c1cn(C(=O)c2ccc(OC)c(OC)c2)c2ccccc12,0,0,0,0,0,0
Cc1cc[n+](CCc2ccccc2)cc1C,0,0,0,0,0,?
CC(C)N(C(=O)c1sc2cc([N+](=O)[O-])ccc2c1Cl)C(C)C,0,0,21µM,0,0,0
CCSc1nc(-c2ccc(OC)cc2)cc(-c2ccccc2)c1C#N,0,0,0,0,?,0
Cc1c(Cl)cccc1NC(=O)Nc1nnc(N2CCCCCC2)s1,-,-,0,-,-,0
O=C1/C(=C\c2cc(Cl)c(O)c(Cl)c2)SC(=S)N1Cc1ccccc1,?,0,3.66µM,0,2.06µM,?
COc1cccc(C(=O)N/N=C/C(Br)=C/c2ccccc2)c1,?,0,3.66µM,0,8.2µM,?
CCN(CC)CCN1C(=O)C2C(C(=O)Nc3cccc(SC)c3)C3C=CC2(O3)C1C(=O)NC1CCCC(C)C1C (stereo not drawn),18µM,0,?,0,0,0
CCOc1ccccc1/C=C/c1onc(C)c1S(=O)(=O)N1CCC(C(=O)N(CC)CC)CC1,0,-95,0,0,?,0
COc1cc(C(=O)N/N=C/c2cc([N+](=O)[O-])cs2)cc(OC)c1OC,?,0,1.2µM,0,5.8µM,?
CCOc1cc(C(=S)N2CCC(O)CC2)ccc1OS(=O)(=O)c1ccc(Br)cc1,0,0,?,0,0,0
Cc1ccc(C(=O)Nc2ccccc2N2CCCCC2)cc1[N+](=O)[O-],?,-83.0,?,0,0,?
CCN(Cc1ccccc1)C(=O)Cn1c(C(C)O)nc2ccccc21 (stereo not drawn),0,0,0,0,0.73µM,0
COc1cc(-c2cc(C(=O)Nc3ccccc3N3CCOCC3)c3ccccc3n2)cc(OC)c1OC,0,0,9.2µM,0,?,0
CCc1ccc(OCC(=O)N2c3ccccc3CCc3ccccc32)cc1,?,0,18µM,0,?,?

# Screening results deposited in PubChem BioAssay by National Center for Advancing Translational Sciences (NCATS).
